# Laboratory results: PubChem BioAssay (NCI)
# The panel holds about 79,000 compounds, 15% with a hit somewhere; the sample as a whole holds those more often. Values without a mark were called inactive. Active and inactive are the calls of the source. Rule as the data show it: active = growth inhibition above about 70%; inactive = the rest.
# Assays:
# [1] = NCI Yeast Anticancer Drug Screen. Data for the mec2-1 strain (AID 157); details: S. cerevisiae mec2-1 strain, active compounds read high
# In short: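 Readout is yeast growth inhibition, normalised to vehicle-treated controls, in the mec2-1 strain exposed to compound.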
# [2] = NCI Yeast Anticancer Drug Screen. Data for the rad14 strain (AID 159);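 also: 0% = growth of vehicle-treated control cultures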; details: S. cerevisiae rad14 strain growth inhibition, active compounds read high
# In short: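 Test compounds were applied to a repair-deficient yeast strain. Its growth was then compared with that of cultures given vehicle alone, and inhibition was expressed relative to those controls.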
# [3] = NCI Yeast Anticancer Drug Screen. Data for the sgs1 mgt1 strain (AID 161);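 also: 0% = growth of cultures given vehicle only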; details: S. cerevisiae sgs1 mgt1 strain, active compounds read high
# In short: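 Compounds are added to genetically altered yeast, and growth is compared with cultures given vehicle alone to give percent inhibition.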
# [4] = NCI Yeast Anticancer Drug Screen. Data for the CLN2oe strain (AID 163);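 also: 0% = growth of vehicle-only control cultures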; details: S. cerevisiae CLN2oe strain, active compounds read high
# In short: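 Values reflect how much compound exposure reduced yeast growth, referenced to vehicle-exposed cells. Assay organism is a strain with a defined genetic change affecting cell-cycle control.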
# [5] = NCI Yeast Anticancer Drug Screen. Data for the cln2 rad14 strain (AID 165);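 also: 0% = growth equal to vehicle treated cultures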; details: S. cerevisiae cln2 rad14 strain, active compounds read high
# In short: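 Relative to vehicle controls, growth inhibition of compound-treated cln2 rad14 yeast was recorded.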
# [6] = NCI Yeast Anticancer Drug Screen. Data for the bub3 strain (AID 167); details: S. cerevisiae bub3 mutant strain, active compounds read high
# In short: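 Yeast carrying a defined mutation is treated with each compound, and growth is compared with that of vehicle-exposed cells to give inhibition.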
# [7] = NCI Yeast Anticancer Drug Screen. Data for the wt2 strain (AID 169);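 also: 0% = growth of vehicle-treated yeast cultures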; details: S. cerevisiae wt2 strain growth inhibition, active compounds read high
# In short: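 Values express reduction in yeast growth under compound treatment, referenced to vehicle-treated cells.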
# [8] = NCI Yeast Anticancer Drug Screen. Data for the mlh1 strain (AID 171);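 also: 0% = growth of vehicle-treated control cultures of the same strain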; details: S. cerevisiae mlh1 strain growth inhibition, active compounds read high
# In short: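 Steps: expose the defined-mutant yeast strain to compound; expose a parallel culture to vehicle; measure growth; express compound effect as inhibition relative to the vehicle culture.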
# [9] = NCI Yeast Anticancer Drug Screen. Data for the sgs1 strain (AID 173);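 also: 0% = growth of vehicle-only control cultures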; details: S. cerevisiae sgs1 mutant, active compounds read high
# In short: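 Treat defined-mutant yeast with compound; measure growth; calculate inhibition relative to vehicle-treated cells.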
# [10] = NCI Yeast Anticancer Drug Screen. Data for the mlh1 rad18 strain (AID 175); details: S. cerevisiae mlh1 rad18 strain growth inhibition, active compounds read high
# In short: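 Test agents were incubated with a yeast strain of defined genotype (DNA damage repair defect). Inhibition of growth was derived by comparison with vehicle-exposed cultures.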
# [11] = NCI Yeast Anticancer Drug Screen. Data for the rad18 strain (AID 177); details: S. cerevisiae rad18 mutant growth inhibition, active compounds read high
# In short: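 A genetically defined yeast mutant impaired in DNA damage repair was treated with test compounds, then its growth was measured against cultures receiving vehicle alone.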
# [12] = NCI Yeast Anticancer Drug Screen. Data for the rad52 strain (AID 147);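 also: 0% = growth of vehicle-treated control cultures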; details: S. cerevisiae rad52 mutant growth inhibition, active compounds read high
# In short: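 Screen used a yeast mutant impaired in DNA repair. After compound exposure, growth was measured. Values reflect inhibition compared with vehicle-treated cells.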
# [13] = NCI Yeast Anticancer Drug Screen. Data for the wt1 strain (AID 149);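 also: 0% = growth of vehicle-treated wt1 cultures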; details: S. cerevisiae wt1 strain (SPY 50644) growth inhibition, active compounds read high
# In short: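 wt1 yeast, compound-treated; % growth inhibition vs vehicle control.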
# [14] = NCI Yeast Anticancer Drug Screen. Data for the rad50EPP+ strain (AID 151);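 also: 0% = growth of vehicle-treated control cultures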; details: S. cerevisiae rad50 mutant strain, active compounds read high
# In short: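 Exposing the rad50EPP+ strain to each compound, growth was compared with vehicle-only cultures to give inhibition.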
# [15] = NCI Yeast Anticancer Drug Screen. Data for the mgt1 strain (AID 153); details: S. cerevisiae mgt1 mutant growth inhibition, active compounds read high
# In short: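 Genetically defined yeast (mgt1) treated with compound; inhibition of growth expressed against vehicle-treated controls.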
# [16] = NCI Yeast Anticancer Drug Screen. Data for the rad50 strain (AID 155);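 also: 0% = growth of vehicle-only cultures of the same strain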; details: S. cerevisiae rad50 strain growth inhibition, active compounds read high
# In short: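 Genetically altered yeast (DNA repair pathway); compound treatment; growth inhibition vs vehicle ctrl.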
# [17] = at 5.0 µM (retest, dose inferred, filed as 0.5)
# [18] = at 50.0 µM (retest, dose inferred, filed as 5.0)
structure (smiles),measurement,setting,value
O=[N+]([O-])c1cc(S(=O)(=O)F)ccc1Cl,growth inhibition,[1]; [17],50%
same,growth inhibition,[1]; at 11.0 µM,35%
same,growth inhibition,[1]; at 33.0 µM,95% (active)
same,growth inhibition,[1]; [18],62%
same,growth inhibition,[1]; at 50.0 µM,94.5% (active)
same,growth inhibition,[1]; at 100.0 µM,100% (active)
same,growth inhibition,[2]; at 1.2 µM,1%
same,growth inhibition,[2]; at 3.7 µM,-6%
same,growth inhibition,[2]; at 11.0 µM,7%
same,growth inhibition,[2]; at 33.0 µM,94% (active)
same,growth inhibition,[2]; at 100.0 µM,99% (active)
same,growth inhibition,[3]; [17],11%
same,growth inhibition,[3]; [18],100% (active)
same,growth inhibition,[3]; at 50.0 µM,93.4% (active)
same,growth inhibition,[4]; at 1.2 µM,26%
same,growth inhibition,[4]; at 3.7 µM,20%
same,growth inhibition,[4]; at 11.0 µM,39%
same,growth inhibition,[4]; at 33.0 µM,93% (active)
same,growth inhibition,[4]; at 100.0 µM,98% (active)
same,growth inhibition,[5]; [17],27%
same,growth inhibition,[5]; [18],100% (active)
same,growth inhibition,[5]; at 50.0 µM,92.4% (active)
same,growth inhibition,[6]; at 1.2 µM,-10%
same,growth inhibition,[6]; at 3.7 µM,-6%
same,growth inhibition,[6]; [17],39%
same,growth inhibition,[6]; at 11.0 µM,1%
same,growth inhibition,[6]; at 33.0 µM,90% (active)
same,growth inhibition,[6]; [18],99% (active)
same,growth inhibition,[6]; at 50.0 µM,93.2% (active)
same,growth inhibition,[6]; at 100.0 µM,98% (active)
same,growth inhibition,[7]; at 1.2 µM,-11%
same,growth inhibition,[7]; at 3.7 µM,-4%
same,growth inhibition,[7]; at 11.0 µM,17%
same,growth inhibition,[7]; at 33.0 µM,85% (active)
same,growth inhibition,[7]; at 100.0 µM,98% (active)
same,growth inhibition,[8]; at 1.2 µM,15%
same,growth inhibition,[8]; at 3.7 µM,19%
same,growth inhibition,[8]; at 11.0 µM,29%
same,growth inhibition,[8]; at 33.0 µM,95% (active)
same,growth inhibition,[8]; at 100.0 µM,99% (active)
same,growth inhibition,[9]; at 1.2 µM,6%
same,growth inhibition,[9]; at 3.7 µM,13%
same,growth inhibition,[9]; at 11.0 µM,50%
same,growth inhibition,[9]; at 33.0 µM,97% (active)
same,growth inhibition,[9]; at 100.0 µM,98% (active)
same,growth inhibition,[10]; [17],32%
same,growth inhibition,[10]; [18],54%
same,growth inhibition,[10]; at 50.0 µM,92.8% (active)
same,growth inhibition,[11]; at 1.2 µM,4%
same,growth inhibition,[11]; at 3.7 µM,15%
same,growth inhibition,[11]; at 11.0 µM,30%
same,growth inhibition,[11]; at 33.0 µM,92% (active)
same,growth inhibition,[11]; at 100.0 µM,99% (active)
COC(=O)C1=C(C(=O)OC)SC2(S1)C(C(=O)OC)=C(C(=O)OC)Sc1c2ssc1=O,growth inhibition,[12]; at 1.2 µM,55%
same,growth inhibition,[12]; at 3.7 µM,72% (active)
same,growth inhibition,[12]; at 11.0 µM,93% (active)
same,growth inhibition,[12]; at 33.0 µM,98% (active)
same,growth inhibition,[12]; at 100.0 µM,89% (active)
same,growth inhibition,[13]; at 1.2 µM,27%
same,growth inhibition,[13]; at 3.7 µM,26%
same,growth inhibition,[13]; at 11.0 µM,66%
same,growth inhibition,[13]; at 33.0 µM,99% (active)
same,growth inhibition,[13]; at 100.0 µM,94% (active)
same,growth inhibition,[14]; at 1.2 µM,9%
same,growth inhibition,[14]; at 3.7 µM,8%
same,growth inhibition,[14]; at 11.0 µM,30%
same,growth inhibition,[14]; at 33.0 µM,56%
same,growth inhibition,[14]; at 100.0 µM,54%
same,growth inhibition,[15]; at 1.2 µM,44%
same,growth inhibition,[15]; at 3.7 µM,51%
same,growth inhibition,[15]; at 11.0 µM,88% (active)
same,growth inhibition,[15]; at 33.0 µM,99% (active)
same,growth inhibition,[15]; at 100.0 µM,92% (active)
same,growth inhibition,[16]; at 1.2 µM,46%
same,growth inhibition,[16]; at 3.7 µM,73% (active)
same,growth inhibition,[16]; [17],13%
same,growth inhibition,[16]; at 11.0 µM,93% (active)
same,growth inhibition,[16]; at 33.0 µM,98% (active)
same,growth inhibition,[16]; [18],95% (active)
same,growth inhibition,[16]; at 50.0 µM,82.2% (active)
same,growth inhibition,[16]; at 100.0 µM,91% (active)
same,growth inhibition,[1]; at 1.2 µM,16%
same,growth inhibition,[1]; at 3.7 µM,17%
same,growth inhibition,[1]; [17],17%
same,growth inhibition,[1]; at 11.0 µM,85% (active)
same,growth inhibition,[1]; at 33.0 µM,98% (active)
same,growth inhibition,[1]; [18],95% (active)
same,growth inhibition,[1]; at 50.0 µM,86.2% (active)
same,growth inhibition,[1]; at 100.0 µM,88% (active)
same,growth inhibition,[2]; at 1.2 µM,27%
same,growth inhibition,[2]; at 3.7 µM,30%
same,growth inhibition,[2]; at 11.0 µM,80% (active)
same,growth inhibition,[2]; at 33.0 µM,99% (active)
same,growth inhibition,[2]; at 100.0 µM,92% (active)
same,growth inhibition,[3]; [17],26%
same,growth inhibition,[3]; [18],95% (active)
same,growth inhibition,[3]; at 50.0 µM,84.1% (active)
same,growth inhibition,[4]; at 1.2 µM,14%
same,growth inhibition,[4]; at 3.7 µM,26%
same,growth inhibition,[4]; at 11.0 µM,91% (active)
same,growth inhibition,[4]; at 33.0 µM,98% (active)
same,growth inhibition,[4]; at 100.0 µM,91% (active)
same,growth inhibition,[5]; [17],70% (active)
same,growth inhibition,[5]; [18],95% (active)
same,growth inhibition,[5]; at 50.0 µM,86.2% (active)
same,growth inhibition,[6]; at 1.2 µM,23%
same,growth inhibition,[6]; at 3.7 µM,32%
same,growth inhibition,[6]; [17],55%
same,growth inhibition,[6]; at 11.0 µM,88% (active)
same,growth inhibition,[6]; at 33.0 µM,98% (active)
same,growth inhibition,[6]; [18],94% (active)
same,growth inhibition,[6]; at 50.0 µM,78.8% (active)
same,growth inhibition,[6]; at 100.0 µM,91% (active)
same,growth inhibition,[7]; at 1.2 µM,21%
same,growth inhibition,[7]; at 3.7 µM,54%
same,growth inhibition,[7]; at 11.0 µM,99% (active)
same,growth inhibition,[7]; at 33.0 µM,96% (active)
same,growth inhibition,[7]; at 100.0 µM,89% (active)
same,growth inhibition,[8]; at 1.2 µM,44%
same,growth inhibition,[8]; at 3.7 µM,51%
same,growth inhibition,[8]; at 11.0 µM,88% (active)
same,growth inhibition,[8]; at 33.0 µM,99% (active)
same,growth inhibition,[8]; at 100.0 µM,92% (active)
same,growth inhibition,[9]; at 1.2 µM,43%
same,growth inhibition,[9]; at 3.7 µM,58%
same,growth inhibition,[9]; at 11.0 µM,87% (active)
same,growth inhibition,[9]; at 33.0 µM,99% (active)
same,growth inhibition,[9]; at 100.0 µM,93% (active)
same,growth inhibition,[10]; [17],26%
same,growth inhibition,[10]; [18],96% (active)
same,growth inhibition,[10]; at 50.0 µM,86.8% (active)
same,growth inhibition,[11]; at 1.2 µM,30%
same,growth inhibition,[11]; at 3.7 µM,55%
same,growth inhibition,[11]; at 11.0 µM,91% (active)
same,growth inhibition,[11]; at 33.0 µM,95% (active)
same,growth inhibition,[11]; at 100.0 µM,90% (active)
